# Measurements as given in PubChem BioAssay (NCI).
# Compounds without any hit were thinned out: in the full panel of roughly 79,000, 15% have a hit. Values without a mark were called inactive. Activity calls are given as the source filed them. No stated cut-off is given here; in the data, active means growth inhibition above about 70%; inactive means the rest.
# Test: NCI Yeast Anticancer Drug Screen. Data for the wt1 strain (AID 149);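 further: 0% = growth of vehicle-treated wt1 cultures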
# Details: S. cerevisiae wt1 strain (SPY 50644) growth inhibition, stronger effect = higher value
# Experimental: Growth inhibition of yeast strains with defined genetic alterations is measured as a screen for potential anti-cancer activity. Selected strains with alterations in DNA damage repair or cell cycle control were exposed to compounds and growth inhibition was measured relative to vehicle treated controls. The strain used in this assay is wt1
Structure (SMILES),growth inhibition (at 1.2 µM),growth inhibition (at 3.7 µM),growth inhibition (at 11.0 µM),growth inhibition (at 33.0 µM),growth inhibition (at 100.0 µM)
CCCCCCCCCCCCCC(=O)OC(C)CCC1CCCO1 (stereo not given),-3%,-2%,-1%,-1%,-3%
Clc1c(Cl)c(Cl)c2c(nnn2C2CCCO2)c1Cl (stereo not given),0%,-1%,-5%,11%,46%
O=C(/C=C/c1cccc(Br)c1)c1ccc(Cl)cc1,-46%,-44%,-12%,9%,63%
CCOC(=O)[C@]1(Br)CC[C@@]1(Br)C(=O)OCC,-44%,-33%,-3%,98% (active),99% (active)
Cc1cc(C(C)(C)CC(C)(C)C)cc(O)c1O,-19%,9%,70% (active),94% (active),98% (active)
O/N=C/C1c2ccccc2-c2ccccc21,-4%,-4%,-7%,20%,49%
Oc1ccc(C=Nc2ccccc2O)cc1,28%,28%,25%,27%,39%
O=c1ccc(N=Nc2ccccc2)ccc1O,16%,56%,97% (active),99% (active),97% (active)
